# Experimental data: ChEMBL document CHEMBL2218924, “A broad activity screen in support of a chemogenomic map for kinase signalling research and drug discovery” (Biochem J, 2013); call rule not given here
# Legend:
# [1] = target: T1, Ephrin type-B receptor 1 (Homo sapiens) (UniProt P54762); conditions: at 10 µM
# T1 sequence (whole entry): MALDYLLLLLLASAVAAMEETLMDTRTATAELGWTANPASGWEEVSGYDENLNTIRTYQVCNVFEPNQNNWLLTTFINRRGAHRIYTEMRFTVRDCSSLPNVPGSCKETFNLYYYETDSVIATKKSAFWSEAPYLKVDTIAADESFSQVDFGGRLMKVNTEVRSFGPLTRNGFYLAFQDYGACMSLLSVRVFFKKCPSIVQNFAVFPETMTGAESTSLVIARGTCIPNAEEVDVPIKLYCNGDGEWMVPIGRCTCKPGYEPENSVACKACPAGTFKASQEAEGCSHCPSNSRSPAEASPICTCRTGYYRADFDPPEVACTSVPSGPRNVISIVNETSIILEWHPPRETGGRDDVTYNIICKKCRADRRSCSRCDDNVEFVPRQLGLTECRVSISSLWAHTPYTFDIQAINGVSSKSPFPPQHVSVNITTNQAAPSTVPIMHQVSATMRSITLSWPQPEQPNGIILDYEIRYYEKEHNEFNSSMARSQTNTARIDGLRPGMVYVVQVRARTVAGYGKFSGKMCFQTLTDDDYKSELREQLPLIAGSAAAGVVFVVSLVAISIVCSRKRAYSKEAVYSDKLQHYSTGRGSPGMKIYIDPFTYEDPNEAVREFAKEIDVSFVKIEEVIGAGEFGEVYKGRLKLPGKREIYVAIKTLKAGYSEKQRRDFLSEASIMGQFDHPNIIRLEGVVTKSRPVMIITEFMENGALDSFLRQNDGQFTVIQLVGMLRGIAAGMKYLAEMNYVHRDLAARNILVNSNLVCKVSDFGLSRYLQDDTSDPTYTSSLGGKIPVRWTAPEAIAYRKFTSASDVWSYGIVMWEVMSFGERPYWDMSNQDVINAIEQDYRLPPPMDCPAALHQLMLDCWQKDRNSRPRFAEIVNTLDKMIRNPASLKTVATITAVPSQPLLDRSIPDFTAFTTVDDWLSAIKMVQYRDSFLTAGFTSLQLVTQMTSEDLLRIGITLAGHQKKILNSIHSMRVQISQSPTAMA
# [2] = target: T2, Ephrin type-B receptor 2 (Homo sapiens) (UniProt P29323); conditions: at 1 µM
# T2 sequence (whole entry): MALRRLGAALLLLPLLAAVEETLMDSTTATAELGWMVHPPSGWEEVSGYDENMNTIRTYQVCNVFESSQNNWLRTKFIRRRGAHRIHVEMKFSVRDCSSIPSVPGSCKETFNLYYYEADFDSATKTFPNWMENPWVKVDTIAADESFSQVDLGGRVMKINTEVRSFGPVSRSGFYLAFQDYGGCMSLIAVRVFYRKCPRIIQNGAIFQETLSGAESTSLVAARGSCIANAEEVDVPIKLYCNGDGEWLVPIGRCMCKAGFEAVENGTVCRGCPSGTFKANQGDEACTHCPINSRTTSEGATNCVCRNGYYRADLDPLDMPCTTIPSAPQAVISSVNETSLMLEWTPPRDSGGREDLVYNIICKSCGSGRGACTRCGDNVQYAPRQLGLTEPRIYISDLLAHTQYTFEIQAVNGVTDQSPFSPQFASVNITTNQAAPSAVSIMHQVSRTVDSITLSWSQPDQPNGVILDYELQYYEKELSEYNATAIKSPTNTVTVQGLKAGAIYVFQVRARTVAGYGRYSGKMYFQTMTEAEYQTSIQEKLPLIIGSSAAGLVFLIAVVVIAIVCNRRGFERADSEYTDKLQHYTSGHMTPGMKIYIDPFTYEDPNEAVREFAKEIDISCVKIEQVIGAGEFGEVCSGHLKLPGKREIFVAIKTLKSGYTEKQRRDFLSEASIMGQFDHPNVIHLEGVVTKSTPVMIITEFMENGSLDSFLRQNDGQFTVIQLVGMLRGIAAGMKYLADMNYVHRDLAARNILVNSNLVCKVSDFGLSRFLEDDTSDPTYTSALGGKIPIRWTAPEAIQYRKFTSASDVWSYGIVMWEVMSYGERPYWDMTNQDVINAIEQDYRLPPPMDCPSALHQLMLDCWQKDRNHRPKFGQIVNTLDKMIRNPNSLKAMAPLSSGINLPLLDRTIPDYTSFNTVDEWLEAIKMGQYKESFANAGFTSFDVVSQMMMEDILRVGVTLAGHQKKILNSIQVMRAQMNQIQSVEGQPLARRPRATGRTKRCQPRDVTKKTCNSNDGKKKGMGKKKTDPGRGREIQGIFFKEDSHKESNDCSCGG
# [3] = target: T2, Ephrin type-B receptor 2 (Homo sapiens); conditions: at 10 µM
# [4] = target: T3, Ephrin type-B receptor 3 (Homo sapiens) (UniProt P54753); conditions: at 1 µM
# T3 sequence (whole entry): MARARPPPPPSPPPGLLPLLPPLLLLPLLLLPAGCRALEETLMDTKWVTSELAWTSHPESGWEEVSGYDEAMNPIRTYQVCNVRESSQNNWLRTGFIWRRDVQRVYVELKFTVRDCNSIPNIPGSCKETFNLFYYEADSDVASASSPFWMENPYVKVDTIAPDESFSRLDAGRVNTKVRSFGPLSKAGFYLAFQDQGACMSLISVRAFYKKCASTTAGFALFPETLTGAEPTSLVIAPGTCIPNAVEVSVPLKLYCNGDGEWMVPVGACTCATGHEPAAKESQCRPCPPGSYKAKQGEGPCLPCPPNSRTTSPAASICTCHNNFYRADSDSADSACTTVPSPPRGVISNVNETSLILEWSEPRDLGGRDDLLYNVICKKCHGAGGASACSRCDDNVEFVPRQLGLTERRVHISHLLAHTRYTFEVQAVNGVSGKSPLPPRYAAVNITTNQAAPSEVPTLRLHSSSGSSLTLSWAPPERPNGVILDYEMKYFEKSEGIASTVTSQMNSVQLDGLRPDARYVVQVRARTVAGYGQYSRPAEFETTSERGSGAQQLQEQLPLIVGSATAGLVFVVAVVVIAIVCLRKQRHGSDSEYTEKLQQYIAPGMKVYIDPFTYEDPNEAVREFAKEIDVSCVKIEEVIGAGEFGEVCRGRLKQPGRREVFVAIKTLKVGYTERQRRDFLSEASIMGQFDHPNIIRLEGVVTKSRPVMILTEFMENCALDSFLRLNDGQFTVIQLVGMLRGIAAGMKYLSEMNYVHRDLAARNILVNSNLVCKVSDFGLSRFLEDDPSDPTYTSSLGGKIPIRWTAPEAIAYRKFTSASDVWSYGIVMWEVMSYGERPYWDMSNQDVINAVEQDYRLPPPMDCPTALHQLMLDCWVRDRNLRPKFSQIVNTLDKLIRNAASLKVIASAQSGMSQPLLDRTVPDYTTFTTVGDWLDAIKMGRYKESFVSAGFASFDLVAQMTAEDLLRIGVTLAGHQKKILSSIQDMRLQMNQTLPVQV
# [5] = target: T3, Ephrin type-B receptor 3 (Homo sapiens); conditions: at 10 µM
# [6] = target: T4, Ephrin type-B receptor 4 (Homo sapiens) (UniProt P54760); conditions: at 1 µM
# T4 sequence (whole entry): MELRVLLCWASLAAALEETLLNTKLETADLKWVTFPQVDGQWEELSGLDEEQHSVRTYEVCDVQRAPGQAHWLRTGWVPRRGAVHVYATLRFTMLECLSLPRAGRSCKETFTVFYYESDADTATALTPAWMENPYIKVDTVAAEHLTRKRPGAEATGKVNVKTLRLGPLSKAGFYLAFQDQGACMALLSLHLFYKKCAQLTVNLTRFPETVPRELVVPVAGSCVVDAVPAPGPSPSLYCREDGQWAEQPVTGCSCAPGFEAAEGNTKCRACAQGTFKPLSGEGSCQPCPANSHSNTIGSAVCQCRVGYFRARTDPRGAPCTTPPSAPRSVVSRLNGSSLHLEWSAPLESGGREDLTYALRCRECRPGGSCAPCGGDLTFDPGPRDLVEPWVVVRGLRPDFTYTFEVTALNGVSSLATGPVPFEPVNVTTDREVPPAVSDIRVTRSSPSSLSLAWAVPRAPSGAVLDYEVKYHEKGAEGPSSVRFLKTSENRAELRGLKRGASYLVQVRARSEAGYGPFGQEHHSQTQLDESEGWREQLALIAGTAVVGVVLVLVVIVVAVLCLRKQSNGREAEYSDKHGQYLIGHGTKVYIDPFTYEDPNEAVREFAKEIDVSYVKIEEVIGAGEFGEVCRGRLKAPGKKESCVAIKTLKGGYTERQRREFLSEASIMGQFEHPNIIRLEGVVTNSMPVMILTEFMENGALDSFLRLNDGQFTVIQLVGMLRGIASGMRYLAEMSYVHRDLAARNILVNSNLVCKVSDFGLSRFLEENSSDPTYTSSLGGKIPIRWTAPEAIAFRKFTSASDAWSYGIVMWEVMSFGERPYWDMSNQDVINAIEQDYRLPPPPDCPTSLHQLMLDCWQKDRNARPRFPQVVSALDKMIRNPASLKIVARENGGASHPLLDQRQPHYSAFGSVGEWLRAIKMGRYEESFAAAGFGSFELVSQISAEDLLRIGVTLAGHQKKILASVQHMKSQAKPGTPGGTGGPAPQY
# [7] = target: T4, Ephrin type-B receptor 4 (Homo sapiens); conditions: at 10 µM
# [8] = target: Receptor tyrosine-protein kinase erbB-4 (Homo sapiens) (UniProt Q15303); conditions: at 1 µM
# [9] = target: Receptor tyrosine-protein kinase erbB-4 (Homo sapiens) (UniProt Q15303); conditions: at 10 µM
# [10] = target: Focal adhesion kinase 1 (Homo sapiens) (UniProt Q05397); conditions: at 1 µM
# Chain of Focal adhesion kinase 1 (Homo sapiens) (Q05397 2-1052 limits assumed): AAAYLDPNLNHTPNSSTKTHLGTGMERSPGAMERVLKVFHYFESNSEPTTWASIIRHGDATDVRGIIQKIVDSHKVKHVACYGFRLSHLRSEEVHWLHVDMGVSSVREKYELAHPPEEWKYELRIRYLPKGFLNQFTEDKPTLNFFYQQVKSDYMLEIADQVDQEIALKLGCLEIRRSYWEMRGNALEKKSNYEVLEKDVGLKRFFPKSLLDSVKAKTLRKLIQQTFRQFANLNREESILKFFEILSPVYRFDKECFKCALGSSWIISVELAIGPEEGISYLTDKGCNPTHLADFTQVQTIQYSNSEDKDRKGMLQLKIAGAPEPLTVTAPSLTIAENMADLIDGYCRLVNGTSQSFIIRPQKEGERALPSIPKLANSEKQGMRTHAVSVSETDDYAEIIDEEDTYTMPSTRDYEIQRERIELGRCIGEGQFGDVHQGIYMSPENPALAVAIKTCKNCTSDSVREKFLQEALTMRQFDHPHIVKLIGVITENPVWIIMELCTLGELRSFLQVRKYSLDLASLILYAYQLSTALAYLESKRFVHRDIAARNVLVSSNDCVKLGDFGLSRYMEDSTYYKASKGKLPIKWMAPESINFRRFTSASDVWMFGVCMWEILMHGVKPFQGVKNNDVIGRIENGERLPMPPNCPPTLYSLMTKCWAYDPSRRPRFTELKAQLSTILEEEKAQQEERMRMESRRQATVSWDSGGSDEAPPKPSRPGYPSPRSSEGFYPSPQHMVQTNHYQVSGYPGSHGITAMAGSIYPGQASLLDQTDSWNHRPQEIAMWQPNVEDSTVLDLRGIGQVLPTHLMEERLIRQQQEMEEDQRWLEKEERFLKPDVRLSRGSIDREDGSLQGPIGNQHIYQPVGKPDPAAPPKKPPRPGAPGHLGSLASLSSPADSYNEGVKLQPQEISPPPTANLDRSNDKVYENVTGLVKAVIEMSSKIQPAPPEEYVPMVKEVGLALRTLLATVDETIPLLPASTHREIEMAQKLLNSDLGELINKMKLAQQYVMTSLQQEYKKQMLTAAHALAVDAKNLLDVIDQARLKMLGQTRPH
# Chain of Receptor tyrosine-protein kinase erbB-4 (Homo sapiens) (Q15303 whole entry): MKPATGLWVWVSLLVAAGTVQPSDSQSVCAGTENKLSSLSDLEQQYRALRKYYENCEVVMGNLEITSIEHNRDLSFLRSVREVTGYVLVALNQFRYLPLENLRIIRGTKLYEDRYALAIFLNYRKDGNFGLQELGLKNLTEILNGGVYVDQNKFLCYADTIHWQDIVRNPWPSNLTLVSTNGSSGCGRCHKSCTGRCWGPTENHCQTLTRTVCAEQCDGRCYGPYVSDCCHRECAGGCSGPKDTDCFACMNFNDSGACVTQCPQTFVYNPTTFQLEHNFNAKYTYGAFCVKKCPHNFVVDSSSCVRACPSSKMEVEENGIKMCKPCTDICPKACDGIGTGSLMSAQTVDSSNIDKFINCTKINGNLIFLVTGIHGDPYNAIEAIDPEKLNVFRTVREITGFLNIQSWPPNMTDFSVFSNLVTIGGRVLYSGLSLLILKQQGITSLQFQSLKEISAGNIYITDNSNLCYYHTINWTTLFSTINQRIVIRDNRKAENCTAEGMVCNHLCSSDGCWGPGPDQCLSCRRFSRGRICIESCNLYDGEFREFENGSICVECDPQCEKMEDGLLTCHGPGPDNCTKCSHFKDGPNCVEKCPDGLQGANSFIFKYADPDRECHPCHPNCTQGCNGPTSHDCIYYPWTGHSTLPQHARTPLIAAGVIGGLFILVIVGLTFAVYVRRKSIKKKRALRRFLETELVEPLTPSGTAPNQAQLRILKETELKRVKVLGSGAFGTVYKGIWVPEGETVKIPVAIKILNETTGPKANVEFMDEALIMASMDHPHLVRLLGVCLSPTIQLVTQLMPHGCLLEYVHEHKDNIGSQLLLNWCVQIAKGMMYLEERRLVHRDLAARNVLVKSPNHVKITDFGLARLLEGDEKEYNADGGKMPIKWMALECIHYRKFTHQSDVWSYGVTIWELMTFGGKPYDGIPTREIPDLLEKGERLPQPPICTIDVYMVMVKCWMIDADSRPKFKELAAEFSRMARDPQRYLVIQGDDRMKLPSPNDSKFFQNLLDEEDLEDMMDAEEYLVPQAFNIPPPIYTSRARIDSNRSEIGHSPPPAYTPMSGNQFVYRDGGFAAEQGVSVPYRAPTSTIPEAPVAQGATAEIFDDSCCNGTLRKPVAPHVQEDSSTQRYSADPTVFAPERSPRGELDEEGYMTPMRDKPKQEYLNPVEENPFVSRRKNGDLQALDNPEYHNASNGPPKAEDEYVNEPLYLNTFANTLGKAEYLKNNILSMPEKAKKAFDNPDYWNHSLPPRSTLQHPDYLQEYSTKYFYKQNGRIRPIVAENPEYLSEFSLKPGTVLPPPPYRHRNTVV
compound,measurement,setting,value
CNc1cc2c(Nc3cccc(Br)c3)ncnc2cn1,residual activity,[1],62%
same,residual activity,[2],94%
same,residual activity,[3],62%
same,residual activity,[4],95% (inactive)
same,residual activity,[5],120%
same,residual activity,[6],63%
same,residual activity,[7],13%
same,residual activity,[8],42%
same,residual activity,[9],31%
same,residual activity,[10],107%
